Source: PubChem BioAssay (The Scripps Research Institute Molecular Screening Center)
The full list was thinned out, with hits kept by preference.
TbREL1 primary: TbREL1 inhibition, primary screen | inhibition, % at 9.66 µM | AID 1117264 | hit rate 0.49% among 89,000 | P86926 | TbREL1 RNA ligation, FRET fluorescence;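 active means inhibition above the mean inhibition across all screened compounds plus 3 SD, cut at about 11% in these data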;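 further: 0% = plate median of test wells and 100% = NSC42067 control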
Target sequence (P86926 whole entry, looked up): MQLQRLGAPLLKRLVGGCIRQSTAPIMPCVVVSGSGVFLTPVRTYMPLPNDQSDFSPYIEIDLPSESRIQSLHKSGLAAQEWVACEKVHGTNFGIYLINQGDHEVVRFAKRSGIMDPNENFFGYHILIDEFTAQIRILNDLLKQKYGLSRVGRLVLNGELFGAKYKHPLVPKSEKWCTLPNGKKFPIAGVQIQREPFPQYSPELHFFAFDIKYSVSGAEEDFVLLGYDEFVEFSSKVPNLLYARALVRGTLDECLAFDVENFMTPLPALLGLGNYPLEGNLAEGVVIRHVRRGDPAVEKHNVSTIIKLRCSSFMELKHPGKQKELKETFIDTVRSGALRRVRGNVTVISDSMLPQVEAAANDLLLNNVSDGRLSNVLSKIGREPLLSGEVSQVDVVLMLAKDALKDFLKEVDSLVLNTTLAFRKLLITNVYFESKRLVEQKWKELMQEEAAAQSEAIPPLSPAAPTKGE
TbREL1 confirm: TbREL1 inhibition, confirmation | inhibition, % at 9.66 µM | hit rate 37% among 390 | AID 1117282 | shares compounds with TbREL1 primary | TbREL1 RNA ligation, FRET fluorescence;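 active means mean inhibition across replicates above a set limit taken from the earlier primary screen, cut at about 11% in these data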;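 further: 0% = REL1 with substrate and DMSO and 100% = REL1 plus control inhibitor NSC42067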
* hit, by the source's call.

SMILES	TbREL1 primary	others
Cc1ccc2nc(N(CCCN(C)C)C(=O)c3ccc4c(c3)CCCC4)sc2c1	2.2
CC(=O)c1ccc2c(c1)OCCOCCOCCO2	2.2
COc1ccc(NC(=O)CC2C(=O)N(c3ccc(OC)cc3)C(=O)N2C(C)C)cc1 (centres undefined)	1.6
CCCCN(C(=O)c1ccc(NC2CC2)c([N+](=O)[O-])c1)c1c(N)n(CC(C)C)c(=O)[nH]c1=O	-1.2
FC(F)(F)Oc1ccc(Cn2ccc3ccc(-c4ccc5ccn(Cc6ccccc6)c5c4)cc32)cc1	1.4
CC(C)C[C@H](NC(=O)c1nc[nH]c1C(=O)N[C@@H](CC(C)C)C(=O)OCc1ccccc1)C(=O)OCc1ccccc1	2.1
COc1ccccc1-c1c(C)nn2c(N3CCC(C(N)=O)CC3)cc(C)nc12	3.9
CCC[C@H]1[C@@H](N(C)Cc2cccs2)CC[C@@]23CCCN2C(=O)CCC[C@@H]13	-5.5
O=C(CSc1nnc(-c2cccnc2)n1Cc1ccco1)Nc1ccc(Cl)cc1	5.4
CCC[C@H]1[C@@H](NC(=O)c2cccc(C)c2)CC[C@@]23CCCN2C(=O)CCC[C@@H]13	5.3
C=CCc1ccc(OCCOCCOc2ccccc2[N+](=O)[O-])c(OC)c1	-1.4
CCN(Cc1ccccc1)S(=O)(=O)c1ccc(C(=O)N(CCCN(C)C)c2nc3ccc(F)cc3s2)cc1	4.9
O=C(NCc1ccccc1)O[C@@H]1CC[C@@]23CCCN2C(=O)CCC[C@H]3C1	-4.5
CC(C)CCOc1ccc(-c2c(=O)n(OCc3ccc([N+](=O)[O-])cc3)c3ccccc3[n+]2[O-])cc1	-1.5
COc1ccc(C[C@H]2CN3C(=NC[C@@H]3Cc3ccc(O)cc3)N2CCNC(=O)c2ccc(C)c(Br)c2)cc1	9.4
CN1CCC(N[C@@H](Cc2c[nH]c3ccccc23)C(=O)NCC(c2ccccc2)c2ccccc2)(C(=O)NC2CCCCC2)CC1	-0.8
Cc1ccc(NC(=O)Nc2cc(C(F)(F)F)c[nH]c2=O)cc1	2.0
O=C(OC1CC2CC1[C@H]1CCCCN1C2=O)N1CCC(c2ccccc2)CC1 (some centres undefined)	-3.2
O=C(COC(=O)c1ccc(Br)o1)NCC(=O)Nc1ccc(F)cc1	-0.5
COc1ccc(N2CCCN(CC(=O)Nc3ccccc3C)CC2)cc1	-8.8
O=C(CSc1nc2ccccc2c(=O)n1-c1ccc(Cl)cc1)NNC(=S)Nc1ccccc1	-8.1
O=C(O)Cc1ccc(NC(=O)Nc2ccc3c(c2)OCO3)cc1	-0.1
COc1cc(-n2c(C)nc3cc(C(=O)N4CCCCC4)ccc32)cc(OC)c1OC	-2.0
CN(C)CCCn1c(SCC(=O)Nc2nccs2)nnc1-c1ccncc1	0.9
CCCNC(=O)C1(C)CCCN(Cc2csc3ccccc23)C1 (centres undefined)	-4.0
SMILES	TbREL1 primary	others
Nc1ccc2c(c1)OCCOCCOCCOCCOCCO2	14.2*	TbREL1 confirm=3.6
NC(Cc1ccc(C(F)(F)F)cc1)c1csc(Nc2nncc3ccccc23)n1 (centres undefined)	9.8
COc1cc(NC(=O)c2cc(C)on2)cc(C(=O)Nc2cccc(C(F)(F)F)c2)c1	7.3
CC(C)Nc1nc(NCCOc2ccccc2)c2sccc2n1	13.5*	TbREL1 confirm=7.1
CCOc1ccc(S(=O)(=O)N(C)c2ccc(OCC(=O)Nc3ccc4[nH]c(=O)[nH]c4c3)cc2)cc1	11.4*	TbREL1 confirm=3.0
O=C(C1CCCCC1)n1ccc2ccc(-c3ccc4ccn(Cc5ccccc5)c4c3)cc21	4.6
COc1ccc(CN2CCC(CNC(=O)NC(C)C)CC2)cc1	3.9
O=C(NCCc1ccccc1)O[C@H]1CC[C@@]23CCCN2C(=O)CCC[C@H]3C1	-4.5
COCCCNCCCCOc1c(Cl)cc(C)cc1Br	11.8*	TbREL1 confirm=8.2
O=C(NCc1cccc(C(F)(F)F)c1)C1C(=O)Nc2ccccc2C(=O)N1C1CCCC1 (centres undefined)	-4.1
OC1(Cc2ccccc2)CCN(c2ncnc3sccc23)CC1	5.2
COc1cccc(CN(C)C(=O)[C@H]2O[C@@H](n3cnc4c(=O)[nH]c(N)nc43)[C@H](O)[C@@H]2O)c1	14.1*	TbREL1 confirm=19.3*
CC(=O)N1CCN(c2nc(-c3ccco3)c3c(c2C#N)CC(C)(C)SC3)CC1	-2.4
CC(C)C[C@@H](CNCC(=O)[C@H](C)NC(=O)c1[nH]cnc1C(=O)N[C@@H](C)CN)NC(=O)c1nc[nH]c1C(=O)N[C@@H](Cc1ccccc1)C(=O)O	11.5*	TbREL1 confirm=5.8
Cc1cnc(C)c(Nc2nc(C(N)Cc3ccc(Cl)cc3)cs2)n1 (centres undefined)	11.3*	TbREL1 confirm=10.2
Nc1c(C(=O)N/N=C/c2cccnc2)oc2nc(-c3ccco3)cc(-c3ccco3)c12	15.9*	TbREL1 confirm=4.0
Cc1cc(C)c2sc(N(CCCN(C)C)C(=O)c3ccc(Br)s3)nc2c1	5.4
CCn1c2ccccc2c2cc(NC(=O)COC(=O)c3cc(Cl)c(N)cc3OC)ccc21	12.1*	TbREL1 confirm=8.3
c1ccc(OCCNc2nc(NCC3CC3)nc3cc(-c4ccccc4)sc23)cc1	8.8
CC1(C)Cc2c(c(-c3ccco3)[nH]c(=O)c2C#N)CS1	15.0*	TbREL1 confirm=4.2
Cc1ccc(OCc2nnc(SCC(=O)c3ccc4ccccc4c3)n2-c2ccc(Cl)cc2)cc1	-3.0
O=C(OCc1ccccc1)[C@H](Cc1ccccc1)NC(=O)[C@@H]1CC=C[C@@H]2CCN(Cc3ccc(Cl)cc3)C(=O)[C@@H]21	0.9
COc1ccc(-c2nnc(SCc3c(F)cccc3F)n2N)cc1	-1.7
S=C(Nc1cccc(Cl)c1)N(CCCN1CCCC1)Cc1cccn1Cc1ccc(Cl)cc1	11.4*	TbREL1 confirm=1.1
CN(Cc1ccccc1Cl)C(=O)CN1C(=O)C2(OCCCO2)c2ccccc21	0.2
SMILES	TbREL1 primary	others
Cc1occc1C(=O)NCc1nc(-c2ccc(Cl)cc2)no1	1.0
Cc1ccc(OCc2nnc(SCC(=O)Nc3ccc(S(=O)(=O)Nc4cc(C)nc(C)n4)cc3)n2Cc2ccco2)cc1	5.7
NC(=O)c1ccc(NC(=O)COc2ccc(-n3cnnn3)cc2)cc1	1.1
O=C(O)COCC(=O)Nc1ccc(-n2cnnn2)cc1	12.5*	TbREL1 confirm=7.0
c1ccc(CNc2nc(NCCc3ccncc3)c3sccc3n2)cc1	-0.1
c1ccc([C@H]2CNCCN2CCc2cccc3ccccc23)cc1	4.4
O=S(=O)(c1ccc(F)cc1)N1CCC(N2CCCCCC2)CC1	1.1
COc1ccccc1NC(=O)c1cccs1	2.2
O=C(Nc1cccc(OC(F)(F)F)c1)c1ccc(-c2cccnc2)c2ccoc12	1.2
CN(c1ccc(OCC(=O)Nc2ccc3[nH]c(=O)[nH]c3c2)cc1)S(=O)(=O)c1ccc(Cl)cc1	0.3
CCOC(=O)Cc1nnc(NC(=O)c2ccccc2OCC)s1	-2.5
Cn1c(SCc2ccc(C(C)(C)C)cc2)nnc1-c1ccco1	0.5
NC(COCc1ccccc1)c1csc(Nc2ccc(C(F)(F)F)cn2)n1 (centres undefined)	8.8
CCCS(=O)(=O)NC(=O)C1(C)CCN(C(=O)C2(c3ccc(Cl)cc3)CCCC2)C1 (centres undefined)	-0.4
Cc1nc2cc(C(F)(F)F)ccc2n1CCNc1nc(-c2ccc([N+](=O)[O-])c(Cl)c2)cs1	0.0
COc1ccccc1-c1c(C)nn2c(N3CCC(C)CC3)cc(C)nc12	-0.9
c1nc(NCC2CCOC2)c2cc(-c3ccc4c(c3)OCO4)ccc2n1 (centres undefined)	-0.8
O=C(NCCCSc1ccccc1)c1ccc(=O)[nH]c1	-2.2
COC(=O)C1CN(CCO)CCS(=O)(=O)N1Cc1cn(Cc2cccc(Cl)c2)nn1 (centres undefined)	8.6
Cc1ccccc1NC(=O)CN1C(=O)N/C(=C\c2ccccc2OCc2ccc(C(=O)O)cc2)C1=O	1.2
O=C(O)CCC(=O)CCC(=O)c1ccccc1	7.5
Nc1ccc(C(=O)c2cccs2)cc1	-0.3
